The record followed here is PubChem BioAssay (NCI).

Each structure is given as a SMILES string. This is part of a sample that, as a whole, favours compounds with a hit. Of some 83,000 tested, about 20% had one in any assay.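 Cells were grown in 96-well plates and exposed to the test compound at a single concentration for 48 hours; results are reported as percent growth, with values below 10 considered active.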 Activity calls are given as the source filed them.

In the assay the test system is SK-MEL-5 melanoma. Nature of the assay: NCI-60 one-dose screen, 48 h (100 = growth as untreated, 0 = no growth, -100 = all killed). Particulars: 10 µM unless noted. As for the experimental part:
Growth inhibition of the SK-MEL-5 human tumor cell line is measured as a screen for anti-cancer activity. Cells are grown in 96 well plates and exposed to the test compound for 48 hours. Compounds are tested at a single concentration, which is 10^-5 M for most compounds. The reported endpoint is percent growth (GI% or GIPRCNT), where numbers from 0 - 100% represent growth inhibition, and numbers from -100% - 0 represent cell death. For example, a value of 40 represents 60% growth inhibition. A value of 0 means no net growth occurred over the course of the experiment. A value of -40 indicates 40% of cells at the beginning of the experiment died by the end of the experiment. A value of -100 means all cells are dead at the end of the experiment.
NCI-60 Human Tumor Cell Lines Screen was performed using the standard one-dose NCI protocol, which is described in more detail at https://dtp.cancer.gov/discovery_development/nci-60/default.htm.
Compounds with GIPRCNT values below 10 were considered active. Activity score was based on GIPRCNT using the following formula: […]
Score is 0 for GIPRCNT values of 100 or above, 50 for GIPRCNT values of 0, and 100 for GIPRCNT values of -100.
In the case of `Cc1nc(NC(=O)COc2ccc(/C=C3\Cc4ccc(Cl)cc4C3=O)cc2)sc1C`, the growth is 111% (inactive).
With `COc1ccc(/C=C2\Oc3cc(OCCN4CCC(Cc5ccccc5)CC4)ccc3C2=O)cc1OC` the figure was 42.7% (inactive); with `COc1ccc(NC(=O)n2nc(/C=C\c3ccc(O)c(OC)c3)cc2/C=C\c2ccc(O)c(OC)c2)cc1`, 9.04% (active); with `COc1cc(/C=C/c2ccccc2)cc(OC)c1`, 96.5% (inactive).
With `O=CN1N=C(c2ccc(Nc3ccnc4cc(Cl)ccc34)cc2)CC1c1ccccc1` (stereo not given) the figure was 1.49% (active); with `CC(C)C(=O)Nc1ccc(-c2nc(-c3cccc(OCCN4CCOCC4)c3)c(-c3ccnc(Br)c3)[nH]2)cc1`, 45.8% (inactive).
As for `CN1CCN(c2ccc(-c3cc4c(Nc5ccc(F)c(Cl)c5)ncnn4c3)cc2)CC1`, the growth is 87.5% (inactive).
With `C=CCNc1ccc2c3c(cccc13)C(=O)N(N1C(=O)c3cccc4cccc(c34)C1=O)C2=O` the figure was 102% (inactive); with `COc1ccc(N2C(=O)C(Oc3ccccc3)C2c2ccc(C)cc2)cc1` (stereo not given), 104% (inactive); with `CCCCCCN(CCCCCC)c1ccc(/C=C2/SC(=O)NC2=O)c(C)c1`, 82.1% (inactive).
In the case of `Cc1nc(/N=C(\N)NC(=O)Nc2cccc(Cl)c2)sc1C`, the growth was 80.2% (inactive).
With `CCOC(=O)Nc1ccc(-c2nc(-c3cccc(OCCN4CCOCC4)c3)c(-c3ccnc(Br)c3)[nH]2)cc1` the figure was 38.1% (inactive).
Take `COC(=O)C(Cc1ccccc1)NC(=O)NC(=O)NC(=O)CI` (stereo not given): the growth was 89.7% (inactive).
Turning to `C=C1C(=O)O[C@H]2[C@H]1CC/C(COC(=O)CSCC(=O)OC/C1=C/CC[C@@]3(C)O[C@H]3[C@H]3OC(=O)C(=C)[C@@H]3CC1)=C\CC[C@@]1(C)O[C@@H]21`, the growth was 63.2% (inactive).
In the case of `O=C(Nc1ccc(OS(=O)(=O)c2ccc(F)cc2)cc1)c1ccc(Cl)cc1`, the growth is 90.8% (inactive).
For `COc1ccc2sc3c(NCCCN(C)C)nc4ccccc4c3c(=O)c2c1`, the growth is 66.4% (inactive).
With `CCOC(=O)c1sc2ncc(-c3ccc(OC)cc3)n2c1C` the figure was 94.3% (inactive).
The figure for `[O-][n+]1c2ccccc2[n+]([O-])c2c3ccccc3[nH]c21` is 73.5% (inactive).
On to `CC(=O)N1N=C(c2ccc(Nc3nc(Nc4ccc(F)cc4)nc(Nc4ccc(Cl)cc4)n3)cc2)CC1c1ccc(Cl)cc1` (stereo not given), for which the growth was 105% (inactive).
The figure for `COc1ccc(-c2cc(-c3ccc(Cl)cc3)c(C#N)c(=O)n2CCCCCC(=O)Nc2ccccc2N)cc1` is -79.7% (active); for `COc1ccc(-n2c(N)c(-c3nc4ccccc4[nH]3)cc(C#N)c2=O)cc1` it is 90.9% (inactive).
Regarding `COc1ccc(C(=O)/C=C/c2sc(Cl)nc2Cl)cc1`, the growth was -39.1% (active).
With `NCCCNc1nc2ccccc2c2c(=O)c3cc(F)cc(Cl)c3sc12` the figure was 98.3% (inactive); with `Cc1nc2ccccc2c(/C=C/c2ccc(Cl)cc2)c1C(=O)/C=C/c1ccc(C(F)(F)F)cc1`, -94.6% (active); with `O=C(Nc1ccc(Br)cc1F)c1cc(Br)ccc1O`, -93.7% (active).
The figure for `CCc1ccc(Oc2c(-c3ccc(OCCc4cccc(C(F)(F)F)c4)cc3O)n[nH]c2C(F)(F)F)cc1` is 42% (inactive); for `NC1=C(c2nn[nH]n2)C(c2ccccc2Cl)c2ccc3ccccc3c2O1` (stereo not given) it is 58% (inactive).
With `C[C@H](C(=O)Nc1ccc(S(N)(=O)=O)cc1)S(=O)(=O)c1ccccc1` the figure was 99.2% (inactive); with `Cc1ccc(C(CC(=O)O)c2c(C)[nH][nH]c2=O)cc1` (stereo not given), 102% (inactive).
Consider `N#Cc1c(-c2ccc(Cl)cc2)nc(NCCO)[nH]c1=O`, for which the growth was 107% (inactive).
As for `COc1ccc(C2=Nn3c(nnc3-c3cc(Cl)cc(Cl)c3Cl)SC2)cc1`, the growth was -13.5% (active).
Regarding `Cc1c(C(=O)NCCN2CCOCC2)cn2ncnc(Oc3ccc(NC(=O)Nc4ccc(Cl)c(C(F)(F)F)c4)cc3)c12`, the growth is 6.48% (active).
With `CCCCOc1nc2c(C)cccc2cc1-c1cc(-c2ccc(Cl)cc2)nc(-c2ccc(Cl)cc2)c1` the figure was 103% (inactive).
With `Cc1cc(O)c(C2=NN(c3ccc(S(N)(=O)=O)cc3)C(/C=C/c3ccccc3)C2)cc1Cl` (stereo not given) the figure was 19.1% (inactive); with `COc1cc(Nc2nc(NCCN)nc3cc[nH]c(=O)c23)cc(OC)c1`, 81.6% (inactive).
The figure for `CCC(C)(c1cc(C(C)(C)C)c(O)c(C(C)(C)C)c1)c1cc(C(C)(C)C)c(O)c(C(C)(C)C)c1` is 100% (inactive).
As to `Fc1cc2c(cc1Cl)N(c1ncnc3ccc(-c4cnc5cnccn45)cc13)CC2`, the growth was 95.3% (inactive).
Regarding `COc1ccc(C2NC(=O)C(C#N)c3c2sc2c(F)cccc32)c(OC)c1` (stereo not given), the growth was 81.8% (inactive).
On to `N#C/C(=C\c1cccc2cnccc12)n1nnc2cccc(F)c21`, for which the growth is 58.7% (inactive).
With `CC(C)(C)NC(=O)C(OC(=O)c1cccc(Cl)c1)c1ccc(Cl)cc1` (stereo not given) the figure was 98.2% (inactive).
